# Measured values taken from PubChem BioAssay (NCATS).
# “And” between values parts separate entries of the source, which are not always exact repeats. Equal entries are not always repeated. Results filed as inconclusive are left out. The source holds several records for some structures; these can differ, active in one and inactive in another. The source made the active and inactive calls. The call rests on the fitted dose curve; in most records, active means well fitted curve in the direction sought with a large enough effect; inconclusive means small, poorly fitted or top-dose-only effect, or another doubt; inactive means no such curve, though single readings can be large; an effect the other way counts as inactive or inconclusive.
# Tests used:
# [1] = Viability qHTS for spleen associated tyrosine kinase inhibitor (SYKi) naive MV4-11 cells (AID 1963823); further: nearly all actives have a fitted effect of over 40% in size
# How it was run: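 qHTS, SYK inhibitor-naive MV4-11; 500 cells/well; 72 hr compound exposure, 37 C; CellTiter-Glo added, 10 min RT; luminescence read.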
# [2] = Viability qHTS for spleen associated tyrosine kinase inhibitor (SYKi) drug resistant MV4-11 cells (AID 1963824); further: nearly all actives have a fitted effect of over 35% in size
# How it was run: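 SYK inhibitor-resistant MV4-11 AML cells, 500 per well, added to predispensed compounds and incubated 72 hr at 37 C, 5% CO2. Viability measured by CellTiter-Glo luminescence after 10 min at room temperature.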
# [3] = Cellular viability qHTS for adrenocortical cancer (ACC) cell line NCI-H295R (AID 1963990); further: nearly all actives have a fitted effect of over 60% in size
# How it was run: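 IC50 and maximal efficacy derive from four-parameter logistic modelling of titration curves, with reads scaled between DMSO-only wells (0%) and doxorubicin hydrochloride (100% inhibition). Compounds spanned up to 46 uM over 48 h.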
# Potency means the concentration at half of the fitted maximal effect.
Structure (SMILES),Potency [1],Potency [2],Potency [3]
O=C(O)Cn1c(C(=O)Nc2nc(-c3ccccc3Cl)cs2)cc2ccccc21,inactive,inactive,inactive
CC[C@]1(O)C[C@@H]2CN(CCc3c([nH]c4ccccc34)[C@@](C(=O)OC)(c3cc4c(cc3OC)N(C)[C@H]3[C@@](O)(C(=O)OC)[C@H](OC(C)=O)[C@]5(CC)C=CCN6CC[C@]43[C@@H]65)C2)C1,211 nM (active) and 36.6 nM (active),inactive and 94.4 nM (active) and 18.4 nM (active),116 nM (active) and 291 nM (active)
CCNC(=O)Nc1ccc(-c2nc3c(c(N4CCOC[C@@H]4C)n2)CCN(C2COC2)C3)cc1,0.934 µM (active),1.86 µM (active),3.55 µM (active)
CCC[C@H](NC(=O)/C(C#N)=C/c1cccc(Br)n1)c1ccccc1,2.09 µM (active),2.35 µM (active),12.6 µM (active)
CC1(C)CN(C(=O)c2ccc(-c3cccc4nc(NC(=O)C5CC5)nn34)cc2)C1,6.61 µM (active),16.4 µM (active),inactive
Cc1c(C)n(Cc2ccccc2)c2ccc(C(=O)OCCN(C)C)cc12,11.9 µM (active),11.9 µM (active),23.1 µM (active)
C=CC(=O)N1CC(N2CCN(C(=O)CNc3cc(C4(C)CC4)c(Cl)cc3O)CC2)C1,18.6 µM (active),16.6 µM (active),15.8 µM (active)
NC(=O)NNc1ccccc1,inactive,inactive,inactive
[2H]C([2H])([2H])C(O)([C@@H](C)/C=C/[C@@H](C)[C@H]1CC[C@H]2/C(=C/C=C3C[C@@H](O)C[C@H](O)C3)CCC[C@]12C)C([2H])([2H])[2H],0.0105 µM (active),0.468 µM (active),inactive
CNC1(C)C2CCC(C2)C1(C)C (stereo unspecified),inactive,inactive,inactive
Cc1ccc2c(Br)cc(Br)c(O)c2n1,16.8 µM (active),11.9 µM (active),1.64 µM (active)
CC(C)(C)NC(=O)[C@@H]1CN(Cc2cccnc2)CCN1C[C@@H](O)C[C@@H](Cc1ccccc1)C(=O)N[C@H]1c2ccccc2C[C@H]1O,inactive,inactive,inactive
CC(=O)O[C@H]1CC[C@@]2(C)C(=CC[C@@H]3[C@@H]2CC[C@]2(C)C(C(C)=O)=CC[C@@H]32)C1,inactive,inactive,inactive
C=C1C(=O)O[C@@H]2[C@H]3C(C)=CC[C@@]34O[C@@]4(C)CC[C@@H]12,3.32 µM (active),1.48 µM (active),17.8 µM (active)
C[N+](C)(CCOc1ccccc1)Cc1cccs1,inactive,inactive,inactive
CC(=O)O[C@@]12CO[C@@H]1C[C@H](O)[C@@]1(C)C(=O)[C@H](O)C3=C(C)[C@@H](OC(=O)[C@H](O)[C@@H](NC(=O)OC(C)(C)C)c4ccccc4)C[C@@](O)([C@@H](OC(=O)c4ccccc4)[C@H]21)C3(C)C,0.0027 µM (active),0.0024 µM (active),0.0411 µM (active)
O=C(NOCCO)c1ccc2cncn2c1Nc1ccc(I)cc1F,2.06 µM (active),0.105 µM (active),inactive
Cc1[nH]c(/C=C2\C(=O)Nc3ccc(S(=O)(=O)Cc4c(Cl)cccc4Cl)cc32)c(C)c1C(=O)N1CCC[C@@H]1CN1CCCC1,0.934 µM (active),1.86 µM (active),7.08 µM (active)
COC(=O)C1=C(C)NC(COC(N)=O)=C(C(=O)OC(C)C)C1c1cccc(Cl)c1Cl (stereo unspecified),21.1 µM (active),14.6 µM (active),20.6 µM (active)

Structure (SMILES),Potency [1],Potency [2],Potency [3]
CC(=O)OCC(=O)[C@@]1(O)[C@H](OC(C)=O)C[C@H]2[C@@H]3CCC4=CC(=O)C=C[C@]4(C)[C@@]3(F)[C@@H](O)C[C@@]21C,inactive,inactive,inactive
COc1ccccc1C(=O)Nc1cc2c(cc1N1CCNC[C@H]1C)n(C)c(=O)n2C,5.9 µM (active),11.8 µM (active),inactive
Cn1cc(-c2ccc(-c3cncc(Cl)c3N3CCC4(CCNC4=O)CC3)cc2)cn1,5.25 µM (active),1.48 µM (active),inactive
CNC(=O)[C@@H](NC(=O)[C@H](CC(C)C)[C@H](O)C(=O)NO)C(C)(C)C,13.2 µM (active),10.5 µM (active),inactive
CCN1CCN(C(=O)N[C@@H](C(=O)N[C@@H]2C(=O)N3C(C(=O)O)=C(CSc4nnnn4C)CS[C@H]23)c2ccc(O)cc2)C(=O)C1=O,inactive,inactive,inactive
Fc1ccc(-c2csc3ncnc(NCc4ccc5c(c4)OCO5)c23)cc1,1.66 µM (active),1.66 µM (active),25.1 µM (active)
C[C@H](NC(=O)/C(C#N)=C/c1cccc(Br)n1)c1ccccc1,3.72 µM (active),2.95 µM (active),28.2 µM (active)
CNC(=O)Cn1cc(-c2ccc3c(c2)C(F)CC32NC(=O)N(CC(=O)N(Cc3ccc(F)cc3)C(C)C(F)(F)F)C2=O)cn1 (stereo unspecified),0.0417 µM (active),0.166 µM (active),inactive
CC[C@]12CCCN3CCc4c(n(c5ccccc45)[C@@](O)(C(=O)OC)C1)[C@@H]32,inactive,inactive,inactive
Cc1nc2ccc(-n3ncc(C(=O)c4cc5ccccc5[nH]4)c3N)cc2[nH]1,2.59 µM (active),2.59 µM (active) and 4.68 µM (active),inactive
O=C(CCN1CCC(c2ccccc2)C1)c1ccc2c(c1)OCCO2 (stereo unspecified),7.5 µM (active),10.6 µM (active),6.51 µM (active)
CN(C)CCCOc1ccc(-c2ccc3ncc4c(c3c2)n(C2CCOCC2)c(=O)n4C)cn1,1.15 µM (active),2.04 µM (active),1.8 µM (active)
COc1c(C)c2c(c(O)c1C/C=C(\C)CCC(=O)OCCN1CCOCC1)C(=O)OC2,1.5 µM (active) and 332 nM (active),1.19 µM (active) and 833 nM (active),1.26 µM (active)
CCCCOc1ccc(C(=O)CCN2CCCCC2)cc1,21.1 µM (active),16.8 µM (active),8.2 µM (active)
Cn1nccc1Nc1nccc(-c2cc3c(s2)C(C)(C)N(CCN2CCOCC2)C3=O)n1,3.72 µM (active),3.72 µM (active),inactive
CN1C(=O)N[C@H](Cc2c[nH]c3c(Cl)cccc23)C1=O,inactive,inactive,inactive
NC(=O)c1cnc2[nH]ccc2c1NC1C2CC3C[C@H]1CC(O)(C3)C2 (stereo partly specified),0.105 µM (active),0.468 µM (active),inactive
Cc1cc(=O)[nH]c(=S)[nH]1,inactive,inactive,inactive
